In the supplement of paper PMC6378613:

Compound: Cc1ccc(-c2ccc3c(ccc4sc5c(c43)NC[C@@H](C)NC5=O)n2)cn1
Assay: kinase activity remaining relative to vehicle control; higher = less inhibition
Experimental: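 In vitro radiometric kinase profiling of the MK2 inhibitor PF-3644022 at 0.1, 1 and 10 µM against a panel of kinases (MRC International Centre for Kinase Profiling, Dundee). Read-out is % kinase activity remaining relative to the vehicle control, mean of n=2.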

Chain of UniProt Q8IW41 (Q8IW41 whole entry, looked up): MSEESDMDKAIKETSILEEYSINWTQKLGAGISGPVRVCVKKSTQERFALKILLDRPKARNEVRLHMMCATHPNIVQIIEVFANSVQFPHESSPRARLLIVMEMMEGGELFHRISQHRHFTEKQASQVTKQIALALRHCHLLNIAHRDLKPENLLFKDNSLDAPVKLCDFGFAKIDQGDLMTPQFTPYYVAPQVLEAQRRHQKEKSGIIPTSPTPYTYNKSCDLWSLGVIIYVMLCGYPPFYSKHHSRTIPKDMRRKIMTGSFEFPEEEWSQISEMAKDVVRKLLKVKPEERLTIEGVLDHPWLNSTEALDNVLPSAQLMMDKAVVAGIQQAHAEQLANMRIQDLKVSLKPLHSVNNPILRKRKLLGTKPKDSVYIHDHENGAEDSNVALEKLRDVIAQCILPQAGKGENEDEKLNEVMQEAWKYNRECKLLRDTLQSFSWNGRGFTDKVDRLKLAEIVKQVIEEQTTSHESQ
Chain of UniProt P51955 (P51955 whole entry, looked up): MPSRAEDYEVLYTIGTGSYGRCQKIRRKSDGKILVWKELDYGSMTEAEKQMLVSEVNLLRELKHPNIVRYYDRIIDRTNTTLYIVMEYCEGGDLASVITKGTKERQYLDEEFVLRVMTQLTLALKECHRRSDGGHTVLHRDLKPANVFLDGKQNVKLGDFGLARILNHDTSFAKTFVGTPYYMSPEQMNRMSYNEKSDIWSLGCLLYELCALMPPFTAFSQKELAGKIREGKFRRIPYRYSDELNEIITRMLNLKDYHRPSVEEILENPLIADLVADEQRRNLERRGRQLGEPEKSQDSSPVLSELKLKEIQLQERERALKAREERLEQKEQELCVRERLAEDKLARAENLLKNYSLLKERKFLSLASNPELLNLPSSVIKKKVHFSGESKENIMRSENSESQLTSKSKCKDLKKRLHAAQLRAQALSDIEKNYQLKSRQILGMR
Chain of UniProt Q9H0K1 (Q9H0K1 whole entry, looked up): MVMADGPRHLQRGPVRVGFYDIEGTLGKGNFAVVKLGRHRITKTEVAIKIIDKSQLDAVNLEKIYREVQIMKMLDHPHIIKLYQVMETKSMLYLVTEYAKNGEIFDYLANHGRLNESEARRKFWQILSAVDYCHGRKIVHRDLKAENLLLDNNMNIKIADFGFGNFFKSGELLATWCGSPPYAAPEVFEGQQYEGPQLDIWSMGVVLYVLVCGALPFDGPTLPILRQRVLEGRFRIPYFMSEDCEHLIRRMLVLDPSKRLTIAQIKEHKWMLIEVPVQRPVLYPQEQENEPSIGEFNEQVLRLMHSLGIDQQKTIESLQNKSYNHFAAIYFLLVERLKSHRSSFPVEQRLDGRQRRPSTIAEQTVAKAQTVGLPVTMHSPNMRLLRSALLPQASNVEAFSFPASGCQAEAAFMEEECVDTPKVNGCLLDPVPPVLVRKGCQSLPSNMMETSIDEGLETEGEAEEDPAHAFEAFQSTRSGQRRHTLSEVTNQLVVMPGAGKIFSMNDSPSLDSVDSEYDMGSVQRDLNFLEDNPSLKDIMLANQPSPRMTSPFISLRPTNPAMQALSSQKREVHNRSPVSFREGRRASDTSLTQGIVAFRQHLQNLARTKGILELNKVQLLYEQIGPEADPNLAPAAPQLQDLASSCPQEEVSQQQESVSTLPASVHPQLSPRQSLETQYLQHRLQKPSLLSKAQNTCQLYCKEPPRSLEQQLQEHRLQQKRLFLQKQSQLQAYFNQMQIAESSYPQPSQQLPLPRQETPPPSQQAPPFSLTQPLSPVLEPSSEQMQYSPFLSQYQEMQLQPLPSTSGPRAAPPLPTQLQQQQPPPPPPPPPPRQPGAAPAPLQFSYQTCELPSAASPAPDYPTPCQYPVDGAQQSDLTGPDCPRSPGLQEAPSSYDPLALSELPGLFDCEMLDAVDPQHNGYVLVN
Chain of UniProt Q02763 (Q02763 whole entry, looked up): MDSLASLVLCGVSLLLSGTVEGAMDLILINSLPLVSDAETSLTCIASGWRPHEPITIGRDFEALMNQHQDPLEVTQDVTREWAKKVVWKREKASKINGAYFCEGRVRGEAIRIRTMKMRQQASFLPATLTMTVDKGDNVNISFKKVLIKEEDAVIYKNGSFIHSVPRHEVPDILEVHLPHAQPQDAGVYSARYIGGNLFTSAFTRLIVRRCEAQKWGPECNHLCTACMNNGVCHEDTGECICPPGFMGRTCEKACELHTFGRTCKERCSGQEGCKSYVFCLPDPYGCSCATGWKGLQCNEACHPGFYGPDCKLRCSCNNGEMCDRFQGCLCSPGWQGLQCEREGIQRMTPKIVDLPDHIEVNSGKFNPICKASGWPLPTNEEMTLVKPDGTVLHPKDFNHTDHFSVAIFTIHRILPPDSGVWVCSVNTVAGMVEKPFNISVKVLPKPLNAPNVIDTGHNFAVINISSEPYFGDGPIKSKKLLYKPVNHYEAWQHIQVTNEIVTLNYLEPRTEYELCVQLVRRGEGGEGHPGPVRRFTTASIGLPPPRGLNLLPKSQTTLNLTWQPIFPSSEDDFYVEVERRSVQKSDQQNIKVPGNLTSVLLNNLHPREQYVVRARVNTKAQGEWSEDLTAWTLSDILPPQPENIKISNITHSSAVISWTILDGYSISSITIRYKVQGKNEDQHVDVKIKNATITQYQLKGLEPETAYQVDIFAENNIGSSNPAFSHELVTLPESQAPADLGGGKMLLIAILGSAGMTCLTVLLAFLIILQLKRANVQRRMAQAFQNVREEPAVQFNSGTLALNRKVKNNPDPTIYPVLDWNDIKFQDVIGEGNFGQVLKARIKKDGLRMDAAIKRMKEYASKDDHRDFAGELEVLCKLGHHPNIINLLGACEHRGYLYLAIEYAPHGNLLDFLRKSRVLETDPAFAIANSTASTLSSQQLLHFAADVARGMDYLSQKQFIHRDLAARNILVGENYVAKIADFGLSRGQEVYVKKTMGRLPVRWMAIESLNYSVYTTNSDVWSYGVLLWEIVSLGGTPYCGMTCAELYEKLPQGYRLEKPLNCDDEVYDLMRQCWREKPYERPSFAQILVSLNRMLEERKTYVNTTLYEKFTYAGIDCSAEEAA
Chain of UniProt O96017 (O96017 whole entry, looked up): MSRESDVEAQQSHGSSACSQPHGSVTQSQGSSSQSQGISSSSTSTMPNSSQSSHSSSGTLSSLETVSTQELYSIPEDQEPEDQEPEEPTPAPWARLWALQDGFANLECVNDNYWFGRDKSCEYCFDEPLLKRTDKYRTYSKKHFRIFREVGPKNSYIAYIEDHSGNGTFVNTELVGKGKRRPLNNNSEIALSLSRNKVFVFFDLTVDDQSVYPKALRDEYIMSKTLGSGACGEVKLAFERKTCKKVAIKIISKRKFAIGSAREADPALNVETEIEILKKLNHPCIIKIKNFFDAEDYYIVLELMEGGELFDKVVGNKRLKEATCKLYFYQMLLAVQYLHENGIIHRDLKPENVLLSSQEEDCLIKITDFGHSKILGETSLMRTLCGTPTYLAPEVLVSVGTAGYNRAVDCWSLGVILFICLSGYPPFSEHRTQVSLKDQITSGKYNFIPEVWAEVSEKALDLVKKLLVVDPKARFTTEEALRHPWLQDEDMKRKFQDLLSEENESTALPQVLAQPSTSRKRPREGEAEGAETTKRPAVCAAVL
Chain of UniProt Q13233 (Q13233 whole entry, looked up): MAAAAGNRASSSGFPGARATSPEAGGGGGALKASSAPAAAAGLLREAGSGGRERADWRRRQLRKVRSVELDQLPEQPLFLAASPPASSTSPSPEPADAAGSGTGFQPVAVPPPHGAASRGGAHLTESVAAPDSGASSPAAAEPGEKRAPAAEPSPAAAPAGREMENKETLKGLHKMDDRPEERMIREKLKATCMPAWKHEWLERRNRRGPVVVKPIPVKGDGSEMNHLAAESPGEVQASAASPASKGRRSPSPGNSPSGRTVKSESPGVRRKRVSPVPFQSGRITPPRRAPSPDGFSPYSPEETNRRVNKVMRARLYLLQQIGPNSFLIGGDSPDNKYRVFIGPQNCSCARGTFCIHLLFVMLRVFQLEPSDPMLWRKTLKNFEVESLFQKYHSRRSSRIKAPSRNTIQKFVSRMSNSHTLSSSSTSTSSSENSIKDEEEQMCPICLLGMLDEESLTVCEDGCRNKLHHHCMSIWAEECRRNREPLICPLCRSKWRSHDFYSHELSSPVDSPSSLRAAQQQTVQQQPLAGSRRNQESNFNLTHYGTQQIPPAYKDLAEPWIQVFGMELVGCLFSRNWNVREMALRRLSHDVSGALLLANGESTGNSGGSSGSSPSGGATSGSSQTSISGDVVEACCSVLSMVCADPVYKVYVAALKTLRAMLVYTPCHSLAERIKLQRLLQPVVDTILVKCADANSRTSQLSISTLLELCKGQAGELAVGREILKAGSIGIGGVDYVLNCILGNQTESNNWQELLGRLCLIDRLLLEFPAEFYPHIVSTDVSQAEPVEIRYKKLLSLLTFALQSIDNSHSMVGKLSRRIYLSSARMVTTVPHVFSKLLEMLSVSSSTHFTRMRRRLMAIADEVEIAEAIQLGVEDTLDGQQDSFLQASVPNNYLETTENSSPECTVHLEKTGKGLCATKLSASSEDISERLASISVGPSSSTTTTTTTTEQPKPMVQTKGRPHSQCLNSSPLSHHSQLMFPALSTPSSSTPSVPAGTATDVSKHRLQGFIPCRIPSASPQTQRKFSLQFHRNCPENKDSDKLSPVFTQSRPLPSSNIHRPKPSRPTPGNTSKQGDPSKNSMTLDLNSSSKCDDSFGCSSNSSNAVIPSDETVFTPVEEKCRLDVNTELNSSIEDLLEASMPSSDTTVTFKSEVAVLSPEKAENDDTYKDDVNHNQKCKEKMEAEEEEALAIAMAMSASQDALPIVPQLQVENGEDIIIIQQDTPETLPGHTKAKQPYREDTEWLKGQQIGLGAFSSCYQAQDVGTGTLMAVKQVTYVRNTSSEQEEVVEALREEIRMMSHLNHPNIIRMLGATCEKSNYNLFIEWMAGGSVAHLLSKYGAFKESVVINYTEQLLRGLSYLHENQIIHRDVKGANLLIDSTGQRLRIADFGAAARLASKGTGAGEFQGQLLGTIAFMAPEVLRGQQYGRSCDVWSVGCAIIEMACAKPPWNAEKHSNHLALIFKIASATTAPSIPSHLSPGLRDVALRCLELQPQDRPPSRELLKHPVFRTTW

Target	kinase activity remaining (inhibitor concentration 0.1 µM)	kinase activity remaining (inhibitor concentration 1 µM)	kinase activity remaining (inhibitor concentration 10 µM)
SIK3 (UniProt Q9Y2K2)	98%	99%	73%
CHK2 (UniProt O96017)	112%	51%	9%
PLK1 (UniProt P53350)	102%	114%	98%
PIM3 (UniProt Q86V86)	55%	18%	3%
CK2	100%	97%	93%
CK1 gamma 2	123%	112%	102%
PAK4 (UniProt O96013)	103%	88%	82%
TIE2 (UniProt Q02763)	105%	86%	88%
DDR2 (UniProt Q16832)	105%	101%	91%
TSSK1 (UniProt Q9BXA7)	97%	85%	89%
SRPK1 (UniProt Q96SB4)	89%	63%	19%
PDGFRA (UniProt P16234)	104%	108%	104%
EPH-B3	98%	88%	85%
Lck (UniProt P06239)	108%	95%	86%
PKC alpha	101%	113%	90%
CAMKK beta	107%	87%	28%
CAMK1 (UniProt Q14012)	96%	97%	68%
GCK (UniProt P35557)	109%	89%	19%
DYRK2 (UniProt Q92630)	101%	105%	52%
IRR (UniProt P14616)	99%	79%	53%
MKK6 (UniProt P52564)	95%	98%	91%
HIPK2 (UniProt Q9H2X6)	123%	113%	78%
RIPK2 (UniProt O43353)	93%	94%	39%
VEGFR1 (UniProt P17948)	112%	118%	65%
ULK1 (UniProt O75385)	115%	89%	75%

Target	kinase activity remaining (inhibitor concentration 0.1 µM)	kinase activity remaining (inhibitor concentration 1 µM)	kinase activity remaining (inhibitor concentration 10 µM)
CK1 delta	96%	96%	92%
WNK1 (UniProt Q9H4A3)	113%	108%	119%
IRAK4 (UniProt Q9NWZ3)	94%	62%	24%
TTBK1 (UniProt Q5TCY1)	103%	104%	96%
RSK1 (UniProt Q15418)	106%	100%	76%
NUAK1 (UniProt O60285)	112%	102%	58%
JNK3 (UniProt P53779)	120%	104%	102%
ERK1 (UniProt P27361)	111%	108%	112%
IGF-1R	101%	108%	114%
PIM1 (UniProt P11309)	93%	58%	17%
IRAK1 (UniProt P51617)	104%	77%	27%
Aurora B	109%	99%	64%
MELK (UniProt Q14680)	123%	102%	77%
MARK2 (UniProt Q7KZI7)	116%	113%	95%
TTK (UniProt P33981)	117%	101%	84%
MARK1 (UniProt Q9P0L2)	116%	107%	93%
JAK2 (UniProt O60674)	101%	102%	79%
CHK1 (UniProt O14757)	139%	109%	112%
TTBK2 (UniProt Q6IQ55)	122%	122%	103%
MAP4K5 (UniProt Q9Y4K4)	111%	108%	61%
PKB alpha (UniProt P31749)	109%	97%	98%
PRAK (UniProt Q8IW41)	126%	67%	24%
TBK1 (UniProt Q9UHD2)	110%	87%	96%
YES1 (UniProt P07947)	112%	89%	55%
HER4 (UniProt Q15303)	92%	105%	99%

Target	kinase activity remaining (inhibitor concentration 0.1 µM)	kinase activity remaining (inhibitor concentration 1 µM)	kinase activity remaining (inhibitor concentration 10 µM)
MKK1	101%	97%	69%
SIK2 (UniProt Q9H0K1)	99%	86%	77%
PKC gamma	118%	110%	101%
MAPKAP-K3	114%	62%	30%
DAPK1 (UniProt P53355)	103%	62%	15%
PIM2 (UniProt Q9P1W9)	103%	103%	66%
p38 alpha MAPK	94%	94%	83%
DYRK1A (UniProt Q13627)	80%	31%	8%
TAO1	109%	98%	70%
ERK2 (UniProt P28482)	102%	84%	81%
CSK (UniProt P41240)	117%	111%	106%
p38 delta MAPK	108%	103%	94%
MAPKAP-K2	24%	9%	2%
MAP4K3 (UniProt Q8IVH8)	98%	72%	41%
MLK1 (UniProt P80192)	99%	95%	60%
MPSK1 (UniProt O75716)	117%	118%	105%
MARK3 (UniProt P27448)	113%	115%	110%
ULK2 (UniProt Q8IYT8)	109%	121%	54%
MARK4 (UniProt Q96L34)	107%	87%	49%
EPH-B2	99%	110%	111%
S6K1	99%	95%	80%
MNK2 (UniProt Q9HBH9)	111%	51%	26%
JNK1 (UniProt P45983)	96%	93%	92%
EIF2AK3 (UniProt Q9NZJ5)	114%	101%	73%
NEK2a (UniProt P51955)	108%	99%	88%

Target	kinase activity remaining (inhibitor concentration 0.1 µM)	kinase activity remaining (inhibitor concentration 1 µM)	kinase activity remaining (inhibitor concentration 10 µM)
MKK2 (UniProt P36507)	113%	108%	79%
MST3 (UniProt Q9Y6E0)	118%	109%	108%
PKB beta (UniProt P31749)	100%	90%	69%
BRK (UniProt Q13882)	121%	94%	92%
GSK3 beta	126%	99%	88%
FGF-R1	95%	91%	68%
BRSK1 (UniProt Q8TDC3)	86%	55%	29%
MSK1 (UniProt O75582)	120%	105%	99%
OSR1 (UniProt Q8TAX0)	113%	112%	118%
MINK1 (UniProt Q8N4C8)	98%	97%	40%
PAK5 (UniProt Q9P286)	108%	101%	101%
PAK6 (UniProt Q9NQU5)	117%	106%	116%
HIPK1 (UniProt Q86Z02)	111%	104%	130%
MLK3 (UniProt Q16584)	114%	102%	73%
AMPK (hum)	68%	21%	6%
PHK	110%	91%	86%
JNK2 (UniProt P45984)	123%	111%	107%
IR	123%	125%	133%
EF2K	106%	97%	85%
EPH-A4	99%	103%	78%
SYK (UniProt P43405)	94%	98%	82%
PKA	109%	119%	108%
MEKK1 (UniProt Q13233)	102%	109%	109%
